Sampled rows, rich in hits. Any-hit rate of the full collection: about 0.9%.
gsp ag: gsp mutant agonism; gsp mutant cells, cAMP HTRF, 30 min; Potency, µM (series often up to 76.9 µM), without a hit: top-dose activation (cAMP increase), most hits filed as activators; hit rate 0.13% among 340,000; active = well fitted activation curve with a large enough effect; inconclusive = small, poorly fitted or top-dose-only effect, or another doubt; inactive = no such curve, though single readings can be large or run the other way; cell line not stated here;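 note: phosphodiesterase inhibitor Ro 20-1724 added with compounds to block cAMP breakdown; potency is the fitted concentration of half-maximal effect; nearly all actives have a fitted effect of over 60% in size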
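Cells in DMEM/10% FBS with G418 were pretreated with compounds in DMSO plus […] (300 uM stock) for 30 min at 37C. cAMP was measured by HTRF (cAMP-d2 plus anti-cAMP antibody-K) after 30 min at room temperature.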
RXFP1 antagonist: RXFP1 (human) relaxin receptor antagonism; Q9HBX9; HEK293-RXFP1, relaxin-stimulated cAMP HTRF, 30 min; stronger effect = lower value; activity change, negative = inhibition, % at 57.5 µM; hit rate 0.59% among 350,000;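 active = activity change of -60% or lower, but not beyond a set lower limit; inconclusive = change between -60% and -40%, or beyond the set limit; inactive = change above -40%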; note: % is set by controls: 0 for no effect and ±100 for the full control effect
Target sequence (Q9HBX9 whole entry, looked up): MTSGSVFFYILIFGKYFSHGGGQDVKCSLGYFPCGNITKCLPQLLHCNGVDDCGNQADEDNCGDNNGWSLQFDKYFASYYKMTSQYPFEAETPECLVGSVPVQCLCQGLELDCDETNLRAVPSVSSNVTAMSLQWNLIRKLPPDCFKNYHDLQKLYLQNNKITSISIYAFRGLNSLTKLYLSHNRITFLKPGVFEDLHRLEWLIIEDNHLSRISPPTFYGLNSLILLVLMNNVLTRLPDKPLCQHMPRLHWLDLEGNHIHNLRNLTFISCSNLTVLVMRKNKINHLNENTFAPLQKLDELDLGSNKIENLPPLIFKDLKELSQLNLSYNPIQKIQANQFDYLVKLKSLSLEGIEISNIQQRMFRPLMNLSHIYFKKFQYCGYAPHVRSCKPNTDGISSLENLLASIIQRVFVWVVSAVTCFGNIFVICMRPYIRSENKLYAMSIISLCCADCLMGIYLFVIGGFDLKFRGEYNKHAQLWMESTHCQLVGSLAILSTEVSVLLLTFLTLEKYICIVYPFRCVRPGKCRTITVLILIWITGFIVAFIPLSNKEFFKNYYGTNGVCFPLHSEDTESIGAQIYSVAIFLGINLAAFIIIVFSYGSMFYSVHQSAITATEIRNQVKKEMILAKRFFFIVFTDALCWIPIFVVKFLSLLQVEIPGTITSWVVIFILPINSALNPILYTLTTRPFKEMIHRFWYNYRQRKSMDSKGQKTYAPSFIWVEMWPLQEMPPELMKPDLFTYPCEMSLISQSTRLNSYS
gsp antagonist: gsp mutant antagonism; gsp-mutant cells, cAMP HTRF, 30 min; Potency, µM (titrated, usually from 76.9 µM), for inactives: top-dose activity change, negative = inhibition, most hits filed as inhibitors; hit rate 0.4% among 340,000; AID 624288; calls by dose curve; cell line not stated here;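 note: intracellular cAMP measured with PDE inhibitor Ro 20-1724 present during compound exposure; potency is the fitted concentration of half-maximal effect; % is set by controls: 0 for no effect and ±100 for the full control effect; nearly all actives have a fitted effect of over 65% in size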
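Measurement of cellular cAMP by homogeneous time-resolved fluorescence following a 30 min compound exposure at 37C. The PDE inhibitor […] was present throughout; the assay buffer was DPBS with 0.05% BSA and 0.005% Tween 20.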
RXFP1 agonist: activates the human relaxin receptor RXFP1; hit rate 0.3% among 370,000; Potency, µM (highest dose often 57.5 µM), for inactives: at the highest dose activation, actives largely listed as activators; AID 2676; Q9HBX9; HEK293T-RXFP1 cAMP TR-FRET, 30 min; response scale: percent of porcine relaxin response, buffer zero; active = well fitted activation curve with a large enough effect; inconclusive = small, poorly fitted or top-dose-only effect; note: potency is the fitted concentration of half-maximal effect; % is set by controls: 0 for no effect and ±100 for the full control effect; nearly all actives have a fitted effect of over 60% in size
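Agonist response is measured as cAMP accumulation in an RXFP1-transfected HEK293T line under PDE4 inhibition. Values are scaled between buffer-only and 29 nM porcine relaxin, and EC50s come from standard Hill equation fits.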
An asterisk follows results filed as active; ? = inconclusive; . = no result given; ! = not confirmed by another sample; [ ] = remark or other dose.

SMILES | gsp ag | RXFP1 antagonist | gsp antagonist | RXFP1 agonist
COc1ccc(NC(=O)Cn2nc(-c3ccncc3)ccc2=O)cc1Cl | . | -5 | . | 5%
Cc1c(-c2ccccc2Br)nc2ccccc2c1C(=O)O | 5% | 4 | -4% | .
O=C1C(=O)N(Cc2cccnc2)C(c2ccc(Br)cc2)/C1=C(\O)c1ccc2c(c1)OCCO2 (stereo unspecified) | 8.9µM* | 0 | 12% | ?
Cc1cccc(C(=O)Nc2sc(C(=O)N3CCCC3)c(C)c2C#N)c1 | 7% | 1 | 32µM* | 2%
Clc1ccc(C(Cn2ccnc2)OCc2ccc(Sc3ccccc3)cc2)c(Cl)c1 (stereo unspecified) | . | -9 | . | .
Cc1ccc2nc3c(c(Nc4ccc(C)c(C)c4)c2c1)CCC3 | . | . | . | -2%
O=C(Nc1ccc(S(=O)(=O)N2CCOCC2)cc1)c1cc(Cl)ccc1NS(=O)(=O)c1ccc(Cl)s1 | . | -34 | . | .
Cn1c(=O)c2sccc2n2c(CCCC(=O)NCc3cccnc3)nnc12 | ? | 26 | 20% | 13µM*
COc1cccc(CNC(=O)CCc2c(C)c3cc4c(C)c(C)oc4cc3oc2=O)c1 | . | 3 | . | 6%
COc1ccc(Cn2c(=O)[nH]c3cc(C(=O)NCCC(C)C)ccc3c2=O)cc1 | . | . | . | 1%
[O-][n+]1ccccc1SSc1cccc[n+]1[O-] | . | -37 | . | .
Cc1ccc(CCNC(=O)c2ccc(CNS(=O)(=O)c3ccc(F)cc3)cc2)cc1 | . | -71* | . | -1%
CCOC(=O)c1ccccc1NC(=O)Cn1ncc2c1-c1ccccc1OC2 | . | . | . | 0%
O=C(Nc1ccc2snnc2c1)Nc1cccc2ccccc12 | 14% | -4 | 50µM* | 0%
CCN(CCNC(=O)C1CCN(Cc2nc(-c3ccc(Cl)cc3)oc2C)CC1)c1ccccc1 | 1% | -62* | 1% | 1%
COCCCNC(=O)CSc1nc2cc3c(cc2c(=O)n1CCCCCC(=O)NCc1ccc2c(c1)OCO2)OCO3 | . | -3 | . | 2%
O=C(COc1ccccc1F)Nc1cc(S(=O)(=O)Nc2cccc(Cl)c2)ccc1O | 30% | 4 | 35µM* | -3%
Cc1cc(C)cc(NS(=O)(=O)c2ccc3c(c2)c(=O)n(C)c(=O)n3C)c1 | 25µM* | 7 | 1% | 26%
Cc1ccc(C(=O)Nc2nnc(S(=O)(=O)N(C)Cc3ccc(F)cc3)s2)cc1 | . | -29 | . | ?
Cc1cccc(C)c1N1CCN(C(=O)c2ccc3c(c2)OCO3)CC1 | 2%[15.4 µM] | -62* | -14% | 0%
O=C(NCc1ccccc1)c1nc(S(=O)(=O)Cc2ccccc2)ncc1Cl | 5% | -113*! | -9% | 0%
COc1ccc(C2c3ccc4ccccc4c3Oc3ncn(CCN(C)C)c(=N)c32)cc1 (stereo unspecified) | 7% | -108* | 5% | 2%
COc1ccc(C(=O)Nc2ccccc2C(=O)O)cc1Cl | -10% | -12 | ? | 0%
O=C(Nc1ccc(Cl)cc1)N1CCC(CN2CCCCCC2)CC1 | . | 2 | . | -3%
CCOC(=O)Cc1csc(Nc2ccc(Cl)cc2)n1 | -13% | 6 | -13% | 2%
SMILES | gsp ag | RXFP1 antagonist | gsp antagonist | RXFP1 agonist
CCS(=O)(=O)c1nc(S(=O)(=O)c2ccc(C)cc2)c(N2CC(C)OC(C)C2)s1 (stereo unspecified) | ? | -15 | 4% | 28µM*
COc1ccc2c(c1)O[C@@H](c1cccc(C(F)(F)F)c1)[C@H](OC(=O)N[C@H]1CCCc3ccccc31)C2=O | . | . | . | 0%
Cc1cccc(N2CCN(C(=O)CCn3c(=S)[nH]c4cc5c(cc4c3=O)OCO5)CC2C)c1 (stereo unspecified) | 21% | -77* | -19% | 0%
Cc1cccc2nc(-c3cccnc3)c(Nc3ccc(C(C)C)cc3)n12 | . | -88* | . | 0%
COc1ccc(N(C)C(=O)c2cc3c(s2)-c2ccccc2OC3)cc1 | . | -64* | . | 0%
N=C(N)c1ccc(OCCCOc2ccc(C(=N)N)cc2)cc1 | . | -16 | . | .
CCCOc1ccc(-c2nc3ccccc3c(=O)o2)cc1 | . | . | . | 0%
CNc1ncnc(Sc2nc(N)nc3nc[nH]c23)c1[N+](=O)[O-] | ? | 9 | 1% | .
O=c1oc2ccccc2c(Nc2ccc(Cl)cc2)c1[N+](=O)[O-] | -6% | -1 | 28µM* | -4%
Cn1cccc1/C=N/n1c(-c2ccc(C(C)(C)C)cc2)n[nH]c1=S | -31% | -64* | -19% | 5%
COc1cc2c(cc1OC)C(C)N(C(=O)c1cc3c(s1)-c1ccccc1OC3)CC2 (stereo unspecified) | 14% | -34 | -24% | 1%
COc1ccc(CCNC(=O)c2ccc(-c3ccc([N+](=O)[O-])cc3)o2)cc1OC | 0% | 4 | 32µM* | 3%
COc1ccccc1NC(=O)c1oc2ccccc2c1NC(=O)c1ccccc1C(F)(F)F | . | -13 | . | 4%
Cc1nc(Nc2ncc(C(=O)Nc3c(C)cccc3Cl)s2)cc(N2CCN(CCO)CC2)n1 | . | -36 | . | .
CC(C)C(Cl)=NOC(=O)Nc1ccc(S(N)(=O)=O)cc1 | 12% | -73* | 11% | .
COCCNC(=O)CN1C(=O)COc2ccc(S(=O)(=O)N3CCCC3)cc21 | . | . | . | 0%
CC1(C)OC[C@@H]2O[C@@]3(C(=O)O)OC(C)(C)O[C@H]3[C@@H]2O1 | . | 14 | . | .
O=c1oc2ccccc2c(Nc2ccc(F)cc2)c1[N+](=O)[O-] | -26% | 0 | ? | 1%
NC(=O)c1ccsc1NC(=O)COC(=O)/C=C/c1ccccc1 | 23%[15.4 µM] | -69* | ? | 0%
CC(C)c1ccc2c(c1)C(N1CCNCC1)Cc1ccc(F)cc1S2 (stereo unspecified) | -2% | -72* | 16% | .
CN(c1ccccc1)S(=O)(=O)c1cccc(C(=O)Nc2nccs2)c1 | -5% | -7 | -1% | -1%
O=S(=O)(c1cccc(-c2cn3cccnc3n2)c1)N1CCOCC1 | 18µM* | -11 | 37% | ?
Cn1cccc1-c1cc(C(=O)N/N=C/c2cc(Br)ccc2O)[nH]n1 | 30% | -61* | ? | 28%
COc1cc(NC(=O)CSc2nccn2C)cc(OC)c1OC | . | . | . | 0%
N#Cc1c(N)nc2c3c(sc(=N)c2c1N)NC(=O)CC3c1c(F)cccc1Cl (stereo unspecified) | 7% | 8 | 4% | ?

From PubChem BioAssay
